Data from PubChem BioAssay (NCATS).
Records with an inconclusive call do not appear. A call without a number means that no potency is given here. The source made the active and inactive calls. Calls follow the shape of the dose curve; as a rule, active = well fitted inhibition curve with a large enough effect; inconclusive = small, poorly fitted or top-dose-only effect; inactive = flat fitted curve, though single readings scatter.

How the values were obtained:
Experiment in all cases: qHTS profiling for inhibitors of Plasmodium falciparum proliferation (AID 504749); also: nearly all actives have a fitted effect of over 60% in size
Conditions in all cases: P. falciparum in erythrocytes, SYBR Green DNA, 72 h; series mostly up to 28.7 µM
CP268 = tested on: CP268
Summary of the method: (§1)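 In a 72 h erythrocytic culture (37 C, humidified, 5% CO2) at 2.5% hematocrit and 0.3% starting parasitemia, compounds were tested; SYBR Green I in detergent lysis buffer stained parasite DNA overnight.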

CP269 = tested on: CP269
Summary of the method: as §1

CP286 = tested on: CP286
Summary of the method: as §1

CP291 = tested on: CP291
Summary of the method: as §1

CP297 = tested on: CP297
Summary of the method: as §1

CP305 = tested on: CP305
Summary of the method: as §1

CP315 = tested on: CP315
Summary of the method: as §1

CP325 = tested on: CP325
Summary of the method: as §1

CP329 = tested on: CP329
Summary of the method: as §1

CP335 = tested on: CP335
Summary of the method: as §1

DFO2036 = tested on: DFO2036
Summary of the method: as §1

DIV14 = tested on: DIV14
Summary of the method: as §1

DIV17 = tested on: DIV17
Summary of the method: as §1

DIV30 = tested on: DIV30
Summary of the method: as §1

Dd2 = tested on: Dd2
Summary of the method: as §1

ECU = tested on: ECU
Summary of the method: as §1

FAB9 = tested on: FAB9
Summary of the method: as §1

GB4 = tested on: GB4
Summary of the method: as §1

HB3 = tested on: HB3
Summary of the method: as §1

ICS = tested on: ICS
Summary of the method: as §1
Potency is read from the fitted curve at half-maximal effect.

Compound | Potency (CP268) | outcome (CP269) | Potency (CP286) | outcome (CP291) | outcome (CP297) | Potency (CP305) | outcome (CP315) | outcome (CP325) | outcome (CP329) | Potency (CP335) | Potency (DFO2036) | Potency (DIV14) | Potency (DIV17) | outcome (DIV30) | Potency (Dd2) | Potency (ECU) | Potency (FAB9) | Potency (GB4) | Potency (HB3) | Potency (ICS)
O=C(CN1CCNCC1)NC1CCCCC1 | inactive | inactive | inactive | inactive | inactive | inactive | inactive | inactive | inactive | inactive | inactive | inactive | inactive | inactive | inactive | inactive | inactive | inactive | inactive | inactive
Cc1ccc(C(C)C)c(O)c1 | inactive | inactive | inactive | inactive | inactive | inactive | inactive | inactive | inactive | inactive | inactive | inactive | inactive | inactive | inactive | inactive | inactive | inactive | inactive | inactive
CC(=O)N[C@@H](Cc1ccc(O)cc1)C(=O)O | inactive | inactive | inactive | inactive | inactive | inactive | inactive | inactive | inactive | inactive | inactive | inactive | inactive |  | inactive | inactive | inactive | inactive | inactive | inactive
CNc1c2c(nn1C)CCCC2 | inactive | inactive | inactive | inactive | inactive | inactive | inactive | inactive | inactive | inactive | inactive |  | inactive | inactive | inactive | inactive | inactive | inactive | inactive | inactive
O=C(/C=C/c1ccccc1)OCc1ccccc1 | inactive | inactive | inactive | inactive | inactive | inactive | inactive | inactive | inactive |  | inactive | inactive | inactive | inactive | inactive | inactive | inactive | inactive | inactive | 
COc1cc(O)cc(O)c1 | inactive | inactive | inactive | inactive | inactive | inactive | inactive | inactive | inactive | inactive | inactive | inactive |  | inactive | inactive | inactive | inactive | inactive | inactive | inactive
CCCNC(C)(C)COC(=O)c1ccccc1 | inactive | inactive | inactive | inactive | inactive | inactive | inactive | inactive | inactive |  | inactive | inactive | inactive | inactive | inactive | inactive | inactive |  | inactive | inactive
O=C1CC[C@@H](C(=O)O)N1 | inactive | inactive | inactive | inactive | inactive | inactive | inactive | inactive | inactive | inactive | inactive | inactive |  | inactive | inactive | inactive | inactive |  | inactive | 
O=C(O)c1ccc[n+]([O-])c1 | inactive | inactive | inactive | inactive | inactive | inactive | inactive | inactive | inactive | inactive | inactive |  | inactive | inactive | inactive | inactive | inactive | inactive | inactive | inactive
Cc1ccc(S(=O)(=O)NC(=O)NC2CCCCC2)cc1 | inactive | inactive | inactive | inactive | inactive | inactive | inactive | inactive | inactive | inactive | inactive | inactive | inactive | inactive |  | inactive | inactive | inactive | inactive | inactive
CCCCCC(C)N (centres undefined) | inactive | inactive | 8.91 µM (active) | inactive | inactive | inactive | inactive | inactive | inactive |  | inactive | inactive |  | inactive | 11.2 µM (active) |  | inactive | inactive |  | 5.01 µM (active)
Cc1c(NC(C)C)c(=O)n(-c2ccccc2)n1C | inactive | inactive | inactive | inactive | inactive | inactive | inactive | inactive | inactive | inactive | inactive | inactive | inactive | inactive | inactive |  | inactive | inactive | inactive | 
NC(=O)c1ccc([N+](=O)[O-])cc1Cl | inactive | inactive | inactive | inactive | inactive | inactive | inactive | inactive | inactive |  | inactive |  |  | inactive | inactive |  | inactive |  | 12.6 µM (active) | 4.47 µM (active)
Nc1ccc(C(=O)Oc2ccccc2)c(O)c1 | inactive | inactive | inactive | inactive | inactive | inactive | inactive | inactive | inactive | inactive | inactive |  | inactive | inactive | inactive | inactive | inactive | inactive | inactive | inactive
O=C(O)CCC(=O)O | inactive | inactive | inactive | inactive | inactive | inactive | inactive | inactive | inactive |  | inactive | inactive | inactive | inactive | inactive | inactive | inactive | inactive | inactive | inactive
O=C(O)CCCCC1CCSS1 (centres undefined) | inactive | inactive | inactive | inactive | inactive | inactive | inactive | inactive | inactive | inactive | inactive |  | inactive | inactive | inactive | inactive | inactive | inactive | inactive | inactive
